According to PubChem BioAssay (NCI):
The panel holds about 79,000 compounds, 15% with a hit somewhere; the sample as a whole holds those more often. The source made the active and inactive calls. Cut-off read from the data, not from the text of the source: active = growth inhibition above about 70%; inactive = the rest.

What was measured:
[1] = NCI Yeast Anticancer Drug Screen. Data for the rad52 strain (AID 147);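 note: 0% = growth of vehicle-treated control cultures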; settings: S. cerevisiae rad52 mutant growth inhibition, active compounds read high
Outline: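 Measured: yeast growth inhibition. System: strain with a defined DNA damage repair alteration. Reference: vehicle-treated control cultures.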

[2] = NCI Yeast Anticancer Drug Screen. Data for the wt1 strain (AID 149);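 note: 0% = growth of vehicle-treated wt1 cultures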; settings: S. cerevisiae wt1 strain (SPY 50644) growth inhibition, active compounds read high
Outline: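 Vehicle-normalised growth inhibition; strain wt1; compound exposure.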

[3] = NCI Yeast Anticancer Drug Screen. Data for the rad50EPP+ strain (AID 151);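 note: 0% = growth of vehicle-treated control cultures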; settings: S. cerevisiae rad50 mutant strain, active compounds read high
Outline: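 One strain with a rad50 alteration (rad50EPP+) was compound-treated, its growth then compared to that of vehicle controls.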

[4] = NCI Yeast Anticancer Drug Screen. Data for the mgt1 strain (AID 153); settings: S. cerevisiae mgt1 mutant growth inhibition, active compounds read high
Outline: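 After exposure of the mgt1 yeast mutant to compound, growth was measured and reported as inhibition compared with vehicle controls.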

[5] = NCI Yeast Anticancer Drug Screen. Data for the rad50 strain (AID 155);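 note: 0% = growth of vehicle-only cultures of the same strain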; settings: S. cerevisiae rad50 strain growth inhibition, active compounds read high
Outline: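 A DNA repair-deficient yeast mutant serves as the test organism; compound-induced growth inhibition is calculated against vehicle-treated cells.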

[6] = NCI Yeast Anticancer Drug Screen. Data for the mec2-1 strain (AID 157); settings: S. cerevisiae mec2-1 strain, active compounds read high
Outline: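 Test agents were screened against the mec2-1 yeast strain, with defined DNA repair or cell cycle alteration. Growth was scored as inhibition against vehicle-only controls.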

[7] = NCI Yeast Anticancer Drug Screen. Data for the rad14 strain (AID 159);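 note: 0% = growth of vehicle-treated control cultures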; settings: S. cerevisiae rad14 strain growth inhibition, active compounds read high
Outline: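 Vehicle-treated cultures served as the baseline for growth inhibition of a DNA repair-mutant yeast strain exposed to each compound.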

[8] = NCI Yeast Anticancer Drug Screen. Data for the sgs1 mgt1 strain (AID 161);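 note: 0% = growth of cultures given vehicle only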; settings: S. cerevisiae sgs1 mgt1 strain, active compounds read high
Outline: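 Genetically altered yeast, compound exposure, growth inhibition relative to vehicle.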

[9] = NCI Yeast Anticancer Drug Screen. Data for the CLN2oe strain (AID 163);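 note: 0% = growth of vehicle-only control cultures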; settings: S. cerevisiae CLN2oe strain, active compounds read high
Outline: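 Here, growth inhibition in a cell-cycle-altered yeast strain after compound exposure was quantified against vehicle control growth.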

[10] = NCI Yeast Anticancer Drug Screen. Data for the cln2 rad14 strain (AID 165);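 note: 0% = growth equal to vehicle treated cultures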; settings: S. cerevisiae cln2 rad14 strain, active compounds read high
Outline: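 Growth of compound-exposed yeast (cln2 rad14 genotype) measured and expressed as inhibition relative to vehicle.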

[11] = NCI Yeast Anticancer Drug Screen. Data for the bub3 strain (AID 167); settings: S. cerevisiae bub3 mutant strain, active compounds read high
Outline: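 Inhibition values come from growth of compound-treated mutant yeast normalised to vehicle-treated controls.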

[12] = NCI Yeast Anticancer Drug Screen. Data for the wt2 strain (AID 169);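 note: 0% = growth of vehicle-treated yeast cultures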; settings: S. cerevisiae wt2 strain growth inhibition, active compounds read high
Outline: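 Genetically defined yeast strains from a DNA-repair/cell-cycle panel were used. Compound-exposed yeast growth was measured, and the inhibition was calculated relative to vehicle treatment.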

[13] = NCI Yeast Anticancer Drug Screen. Data for the mlh1 strain (AID 171);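 note: 0% = growth of vehicle-treated control cultures of the same strain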; settings: S. cerevisiae mlh1 strain growth inhibition, active compounds read high
Outline: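 Here the genetically defined yeast mutant is grown with each compound, and the extent to which its growth falls below that of vehicle-exposed cells is reported.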

[14] = NCI Yeast Anticancer Drug Screen. Data for the sgs1 strain (AID 173);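 note: 0% = growth of vehicle-only control cultures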; settings: S. cerevisiae sgs1 mutant, active compounds read high
Outline: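 Relative growth inhibition, referenced to vehicle, was determined in a yeast strain with a defined alteration affecting DNA damage repair or cell cycle control after compound exposure.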

[15] = NCI Yeast Anticancer Drug Screen. Data for the mlh1 rad18 strain (AID 175); settings: S. cerevisiae mlh1 rad18 strain growth inhibition, active compounds read high
Outline: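 In this whole-cell yeast screen, a strain with altered DNA damage repair is challenged with compound, and its growth is measured against matched vehicle-treated controls.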

[16] = NCI Yeast Anticancer Drug Screen. Data for the rad18 strain (AID 177); settings: S. cerevisiae rad18 mutant growth inhibition, active compounds read high
Outline: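 Screen uses a yeast strain with a defined lesion in DNA damage repair; compound effect is read as loss of growth compared to untreated vehicle cultures.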

[17] = at 5.0 µM (retest, dose inferred, filed as 0.5)
[18] = at 50.0 µM (retest, dose inferred, filed as 5.0)

Measured: growth inhibition

CCN(CC)CCNc1ccc2ncn3c4ccc(O)cc4c(=O)c1c23
active: [1]; at 33.0 µM 75% | [1]; at 100.0 µM 85% | [5]; at 33.0 µM 81% | [5]; at 100.0 µM 87%
inactive: [1]; at 1.2 µM 9% | [1]; at 3.7 µM 28% | [1]; at 11.0 µM 56% | [2]; at 1.2 µM 0% | [2]; at 3.7 µM -2% | [2]; at 11.0 µM -4% | [2]; at 33.0 µM -2% | [2]; at 100.0 µM 1% | [3]; at 1.2 µM -1% | [3]; at 3.7 µM 6% | [3]; at 11.0 µM 13% | [3]; at 33.0 µM 26% | [3]; at 100.0 µM 39% | [4]; at 1.2 µM -3% | [4]; at 3.7 µM -6% | [4]; at 11.0 µM -1% | [4]; at 33.0 µM 1% | [4]; at 100.0 µM 1% | [5]; at 1.2 µM 13% | [5]; at 3.7 µM 32% | [5]; [17] 65% | [5]; at 11.0 µM 65% | [5]; [18] 65% | [5]; at 50.0 µM -6.6% | [6]; at 1.2 µM -3% | [6]; at 3.7 µM -3% | [6]; [17] 18% | [6]; at 11.0 µM -2% | [6]; at 33.0 µM 4% | [6]; [18] 18% | [6]; at 50.0 µM 3.05% | [6]; at 100.0 µM 22% | [7]; at 1.2 µM 2% | [7]; at 3.7 µM -1% | [7]; at 11.0 µM 3% | [7]; at 33.0 µM 3% | [7]; at 100.0 µM 6% | [8]; [17] 13% | [8]; [18] 13% | [8]; at 50.0 µM -33.6% | [9]; at 1.2 µM -4% | [9]; at 3.7 µM 1% | [9]; at 11.0 µM 0% | [9]; at 33.0 µM 2% | [9]; at 100.0 µM -1% | [10]; [17] 18% | [10]; [18] 18% | [10]; at 50.0 µM 19.9% | [11]; at 1.2 µM -7% | [11]; at 3.7 µM -9% | [11]; [17] 30% | [11]; at 11.0 µM 3% | [11]; at 33.0 µM 4% | [11]; [18] 30% | [11]; at 50.0 µM 8.45% | [11]; at 100.0 µM -11% | [12]; at 1.2 µM -1% | [12]; at 3.7 µM 1% | [12]; at 11.0 µM -3% | [12]; at 33.0 µM 1% | [12]; at 100.0 µM -2% | [13]; at 1.2 µM -5% | [13]; at 3.7 µM -4% | [13]; at 11.0 µM -2% | [13]; at 33.0 µM -5% | [13]; at 100.0 µM 10% | [14]; at 1.2 µM -4% | [14]; at 3.7 µM -6% | [14]; at 11.0 µM -6% | [14]; at 33.0 µM -4% | [14]; at 100.0 µM -1% | [15]; [17] 25% | [15]; [18] 25% | [15]; at 50.0 µM 64.7%

CN(N=O)C(=O)Nc1ccc(C(=O)O)cc1
inactive: [1]; at 1.2 µM 1% | [1]; at 3.7 µM 3% | [1]; at 11.0 µM 8% | [1]; at 33.0 µM 29% | [1]; at 100.0 µM 62% | [2]; at 1.2 µM -2% | [2]; at 3.7 µM -3% | [2]; at 11.0 µM -2% | [2]; at 33.0 µM -2% | [2]; at 100.0 µM 2% | [3]; at 1.2 µM -1% | [3]; at 3.7 µM 0% | [3]; at 11.0 µM 3% | [3]; at 33.0 µM 12% | [3]; at 100.0 µM 31% | [4]; at 1.2 µM 0% | [4]; at 3.7 µM 3% | [4]; at 11.0 µM 15% | [4]; at 33.0 µM 28% | [4]; at 100.0 µM 36% | [5]; at 1.2 µM 2% | [5]; at 3.7 µM 11% | [5]; [17] 12% | [5]; at 11.0 µM 19% | [5]; at 33.0 µM 44% | [5]; [18] 68% | [5]; at 50.0 µM 65.3% | [6]; at 1.2 µM -10% | [6]; at 3.7 µM 1% | [6]; [17] -8% | [6]; at 11.0 µM -6% | [6]; at 33.0 µM -7% | [6]; [18] 37% | [6]; at 50.0 µM 7.8% | [6]; at 100.0 µM 19% | [7]; at 1.2 µM -4% | [7]; at 3.7 µM 6% | [7]; at 11.0 µM -1% | [7]; at 33.0 µM 2% | [7]; at 100.0 µM 8% | [8]; [17] 43% | [8]; at 50.0 µM 62.6% | [9]; at 1.2 µM -4% | [9]; at 3.7 µM -3% | [9]; at 11.0 µM -6% | [9]; at 33.0 µM -9% | [9]; at 100.0 µM -1% | [10]; [17] -45% | [10]; [18] -4% | [10]; at 50.0 µM 2.05% | [11]; at 1.2 µM -14% | [11]; at 3.7 µM -8% | [11]; [17] -16% | [11]; at 11.0 µM -5% | [11]; at 33.0 µM -9% | [11]; [18] 6% | [11]; at 50.0 µM -14.2% | [11]; at 100.0 µM -8% | [12]; at 1.2 µM -3% | [12]; at 3.7 µM -2% | [12]; at 11.0 µM -1% | [12]; at 33.0 µM 0% | [12]; at 100.0 µM 6% | [13]; at 1.2 µM -6% | [13]; at 3.7 µM 1% | [13]; at 11.0 µM -1% | [13]; at 33.0 µM -21% | [13]; at 100.0 µM -12% | [14]; at 1.2 µM 2% | [14]; at 3.7 µM 8% | [14]; at 11.0 µM 20% | [14]; at 33.0 µM 35% | [14]; at 100.0 µM 55% | [15]; [17] 16% | [15]; [18] 51% | [15]; at 50.0 µM 32.9% | [16]; at 1.2 µM 18% | [16]; at 3.7 µM 47%
active: [5]; at 100.0 µM 77% | [8]; [18] 80% | [16]; at 11.0 µM 81% | [16]; at 33.0 µM 90% | [16]; at 100.0 µM 93%
